The values that follow come from PMC4552634, “A New Set of Chemical Starting Points with Plasmodium falciparum Transmission-Blocking Potential for Antimalarial Drug Discovery” (PLoS ONE, 2015).

In all, about 13,000 compounds went through this assay and about 3,200 (25%) showed an effect of 50% or more. The list shows a part of the results.

This test concerns P. falciparum stage V gametocytes. More on the design: BacTiter-Glo ATP luminescence viability of purified stage V gametocytes in 384-well plates, per cent inhibition versus DMSO. The note with it: 48 h, 5 µM; inhibitor.
Turning to `O=C(NCCCCN1CCC(c2ccc3c(c2OCc2ccccn2)CCCC3)CC1)c1ccc(NC(=O)c2ccc(Cl)cc2)cc1` [TCMDC-138720], the % Inhibition (commonly the drop in the measured response relative to a control, in per cent) is 101.6%.
The result for `COc1cc2c(cc1C=CC(=O)N1CCN(Cc3nc4sc(C)c(C)c4c(=O)[nH]3)CC1)OC(C)C2` (stereo not drawn) [TCMDC-132412] reads -4.453%; that for `COc1ccc2c(N/N=C/c3cccc([N+](=O)[O-])c3)cc(C)nc2c1` [TCMDC-142089], 108%; that for `COc1ccc2cc(-c3nc(-c4c(Cl)cccc4Cl)[nH]c3-c3ccnc(NCCCN4CCN(C)CC4)c3)ccc2c1` [TCMDC-141250], 55.44%.
The result for `CC(C)COc1ccc2ccccc2c1CNCCCCCCNCc1c(OCC(C)C)ccc2ccccc12` [TCMDC-137972] reads 129.3%.
As for `CC(=O)N1N=C(c2ccc(Cl)cc2)Sc2c1nc(C1CCCCC1)n2C(C)=O` [TCMDC-125191], the “% Inhibition” value is 45.01%.
For `CCCOC(=O)c1ccc(OCCCON2C(N)=NC(N)=NC2(C)C)cc1` [TCMDC-131715], the “% Inhibition” value is listed as 8.227%.
In the case of `CCc1c[nH]c2c(N3CCCC3=O)cc(C(=O)N[C@@H](Cc3ccccc3)[C@H](O)CNC3CCCCC3)cc12` [TCMDC-135024] it was 43.33%; in that of `O=C(Cc1cnc[nH]1)Nc1ccc(-c2cccc(-c3nc4ccc(C(F)(F)F)cc4[nH]3)c2)cc1` [TCMDC-136949], 9.618%; in that of `COc1ccc2ncc(Cl)c(N3CCC(CCNCc4ccc5c(n4)NC(=O)CS5)CC3)c2c1.Cl` [TCMDC-141958], 0.05948%.
As for `OCCOCCNCc1cccc(C#Cc2cc3ncnc(Nc4ccc(OCc5cccc(F)c5)c(Cl)c4)c3s2)n1` [TCMDC-138843], the “% Inhibition” value was -31.63%.
The result for `COc1cccc(OCC2CCCN(CCCCNC(=O)c3ccc(NC(=O)c4ccc(Cl)cc4)cc3)C2)c1` (stereo not drawn) [TCMDC-138269] reads 92.38%; that for `COc1ccc(N2CCN(c3nc(Nc4ccc(NC(C)=O)cc4)nc(N4CCCC4)n3)CC2)cc1` [TCMDC-123875], -17.97%; that for `Cc1ccc(NC(=O)NC2CCN(c3ccnc4cc(Cl)ccc34)C2)cc1` (stereo not drawn) [TCMDC-133651], 27.92%.
In the case of `Cc1onc(-c2ccccc2)c1-c1nc(NC2CCCC(C)C2)no1` (stereo not drawn) [TCMDC-134202] it was -14.49%.
The result for `COCCNCc1cccc(-c2ccc3c(Nc4ccc(F)cc4Cl)ccnc3c2)c1` [TCMDC-138415] reads 42.47%.
In the case of `O=C(Nc1cccc(Oc2ccccc2)c1)N[C@H]1CCN(Cc2ccc(OCCCN3CCCCC3)cc2)C1` [TCMDC-141785], the “% Inhibition” value turned out to be 106.3%.
In the case of `COc1ccc(-c2cccc(NC(=O)c3cccc(Cl)c3)c2)cc1CN1CCNCC1` [TCMDC-132613] it was 106.1%; in that of `O=C(Nc1ccc(C(=O)Oc2ccc(-c3ccccc3)cc2)cc1)N[C@@H](Cc1ccc(O)cc1)C(=O)NC1CCN(Cc2ccc(O)cc2)C1` (stereo partly drawn) [TCMDC-135361], -42.48%.
The result for `O=C1C(c2ccccc2)=C(Nc2ccc([N+](=O)[O-])cc2)c2ccccc21` [TCMDC-125490] reads 10.18%.
The result for `CCCCOC(=O)[C@H](CCC)NC(=O)c1ccc(NS(=O)(=O)c2ccc3nc(N)[nH]c(=O)c3c2)cc1` [TCMDC-137698] reads 14.55%; that for `O=C(Nc1ccc(-c2cccc(-c3nc4ccccc4[nH]3)c2)cc1)NC1CC1c1ccccc1` (stereo not drawn) [TCMDC-133257], -13.71%.
Take `CC(C)c1cccc(C(C)C)c1NC(=O)NNC(=O)c1ccc(CCN2CCC(c3nc(COCC(F)(F)F)c(-c4ccc(F)cc4)o3)CC2)cc1` [TCMDC-131908]: the “% Inhibition” value came out at -22.37%.
Turning to `O=C(N[C@H]1CCN(Cc2ccc(OCCN3CCCC3)c3ccccc23)C1)c1ccc(Cl)c(Cl)c1` [TCMDC-140268], the “% Inhibition” value came to 76.23%.
The result for `COc1ccc(NC(=O)c2ccc(-c3cc(NC(=O)c4ccnc(N5CCCC5)c4)ccc3C)s2)cc1N1CCN(C)CC1` [TCMDC-136373] reads 32.31%; that for `COc1ccccc1NC(=O)Nc1ccc(-c2ccc(-c3nc4ccc(C(F)(F)F)cc4[nH]3)cc2)cc1` [TCMDC-133202], -7.674%.
The result for `COc1ccc(C23Oc4cc(OC)cc(OC)c4C2(O)C2(CC3c3ccccc3)SCCCS2)cc1` (stereo not drawn) [TCMDC-132098] reads 11.15%; that for `CN(C)Cc1c(O)ccc2[nH]c(-c3ccc(F)cc3F)nc12` [TCMDC-136534], 71.11%.
In the case of `COc1ccc(-c2nc(NC(=O)COc3ccc(C(C)=O)cc3)sc2C)cc1` [TCMDC-125108] it was 2.358%; in that of `CC(CCON1C(N)=NC(N)=NC1(C)C)c1ccc(Cl)c(Cl)c1` (stereo not drawn) [TCMDC-123922], 56.56%; in that of `CN(C)CCOc1ccc(-c2cc(-c3ccc(Cl)c(O)c3)c(-c3ccncc3)o2)cc1` [TCMDC-141254], -18.41%.
On to `C=CCOC(=O)N1CCC(CNCc2ccc(-c3cccc(-c4nc5cccc(C)c5[nH]4)c3)cc2)C1.O=C(O)C(F)(F)F` (stereo not drawn) [TCMDC-133039], for which the “% Inhibition” value came to 9.6%.
In the case of `CCCCCCN(CCCCCC)CCCCNc1c2ccc(Cl)cc2nc2ccc(OC)cc12` [TCMDC-137520] it was 100.6%; in that of `O=C(Nc1ccc(C(=O)OCC2CCCCC2)cc1)N[C@@H](Cc1ccc(O)cc1)C(=O)NC1CCN(Cc2ccc(O)cc2)C1` (stereo partly drawn) [TCMDC-135357], -23.12%.
The result for `CC(=O)Nc1cccc(C(=O)Nc2cccc(-c3cccc(-c4nc5ccc(F)cc5[nH]4)c3)c2)c1` [TCMDC-132137] reads 91.99%; that for `CC1CCN(CC[C@H]2CCCN2S(=O)(=O)c2cccc(NC(=O)c3ccc(-c4ccccc4)cc3)c2)CC1` [TCMDC-141076], -81.19%; that for `COc1ccc(CN(C)CCCOc2ccc(NC(=O)C=Cc3ccc(C(C)(C)C)cc3)cc2)cc1OC` [TCMDC-138277], -85.5%.
In the case of `O=C(Nc1ccc(CC(=O)N2CCc3cc(Cl)c(N4CCN(C/C=C/c5ccccc5)CC4)cc32)cc1)Nc1cccc([N+](=O)[O-])c1` [TCMDC-139475] it was 6.892%.
As for `CC1CN(C(=O)c2sc3ccccc3c2Cl)CC(C)O1` (stereo not drawn) [TCMDC-125225], the “% Inhibition” value is 2.721%.
Regarding `O=C(O)c1ccc2nc(-c3ccc(-c4ccccc4)cc3)n(C3CCN(Cc4ccc(-c5ncc[nH]5)cc4)CC3)c2c1` [TCMDC-134669], the “% Inhibition” value is recorded as 12.72%.
With `Cc1cccc2nc(-c3ccc(-c4ccc(NC(=O)Nc5ccsc5)cc4)s3)[nH]c12` [TCMDC-133209], the “% Inhibition” value was -24.83%.
The result for `Cc1c(CNCCCNc2cc(=O)c3ccccc3[nH]2)sc(-c2ccco2)c1Br` [TCMDC-141065] reads -27.75%.
In the case of `O=C(CCc1cccnc1)Nc1cccc(-c2ccc(-c3nc4cc(C(F)(F)F)ccc4[nH]3)s2)c1` [TCMDC-132147] it was 0.1764%; in that of `O=C(Cn1cc(C=C2SC(=NC3CCCC3)N(C3CCCC3)C2=O)c2ccccc21)N1CCCC1` [TCMDC-124810], -5.018%.
The result for `O=C(Nc1ccc(-c2nc3cc4ccccc4cc3[nH]2)cc1)c1cccc(Br)c1` [TCMDC-123806] reads -9.366%; that for `CSc1ccc(CN2CCC(NC(=O)c3ccc(-c4cccc(C(F)(F)F)c4)s3)CC2)cc1` [TCMDC-134340], 5.591%.
For the molecule `COc1ccc2nccc([C@@H](O)CN3CCC(NC(=O)C(=Cc4ccc(C#N)cc4)c4ccc(-c5ccccc5)cc4)CC3)c2c1` [TCMDC-141112], the “% Inhibition” value was -10.17%.
The result for `O=C(Nc1cccc(-c2nn3ccccc3c2-c2ccnc(Nc3ccc(Cc4ccncc4)cc3)n2)c1)c1c(F)cccc1F` [TCMDC-135845] reads -48.11%.
The result for `O=C(NC1CCN(Cc2ccccc2)CC1)c1ccc2c(=O)n(Cc3ccc(Cl)cc3)c(=S)[nH]c2c1` [TCMDC-125694] reads 0.6987%.
The result for `CCc1sc(N2CCN(C)CC2)nc1C(=O)Nc1ccc(F)cc1C(F)(F)F` [TCMDC-134298] reads 16.91%; that for `COc1cccc(CN2CCC(CCOC(c3ccccc3)c3ccc(Cl)cc3)CC2)c1O` (stereo not drawn) [TCMDC-136040], -76.2%; that for `COc1ccc(S(=O)(=O)Nc2cc(Br)cc3c2OCCC3)cc1N1CCN(C(=O)C(Cl)(Cl)Cl)CC1` [TCMDC-139661], -19.32%.
For the molecule `c1ccc(-c2cc(NCCCCCCCCNc3cc(-c4ccccc4)nc4ccccc34)c3ccccc3n2)cc1` [TCMDC-137983], the “% Inhibition” value turned out to be 96.95%.
The result for `CCCCCCNC(=O)C1Cc2c([nH]c3cc(Cl)ccc23)C2(CCN(Cc3ccccc3)CC2)N1` (stereo not drawn) [TCMDC-141296] reads 89.1%; that for `COc1ccc(-c2nc(NC(=O)CS(=O)(=O)c3ccccc3)sc2C)cc1` [TCMDC-123525], 48.52%.
The result for `NOCCCOc1ccccc1` [TCMDC-123474] reads -11.28%; that for `CCCCCC(C)NC[C@@H](O)[C@H](Cc1ccccc1)NC(=O)c1cc(NCC)cc(N2CCCCS2(=O)=O)c1` (stereo partly drawn) [TCMDC-135293], 40.73%; that for `Cn1nccc1C(=O)NCCNCc1cccc(-c2ccc(-c3nc4ccccc4[nH]3)s2)c1.O=C(O)C(F)(F)F` [TCMDC-133003], -10.06%.
For `CN(C)Cc1ccc2nc(-c3cccc(Cc4cc(Cl)ccc4OCc4ccc(Cl)cc4F)n3)[nH]c2c1` [TCMDC-136892], the “% Inhibition” value was determined as 34.33%.
In the case of `O=C(NC1CCN(Cc2ccccc2)CC1)c1cccc(-c2nc3ccc(Cl)cc3[nH]2)c1` [TCMDC-140425] it was 27.77%.
In the case of `Cc1nn(-c2ccccc2)c2c1C(c1ccc(C(C)C)cc1)N1C(=N2)N(Cc2ccccc2)c2ccccc21` (stereo not drawn) [TCMDC-123903] it was -90.94%.
Consider `O=S(=O)(NCCN1CCCC1)c1ccc(-c2ccc(CNCc3ccccc3)cc2)cc1` [TCMDC-132228], for which the “% Inhibition” value is 101.6%.
The result for `C/C=C1/CN2CC[C@H]1C[C@H]2[C@H](O)c1ccnc2ccc(OC)cc12` [TCMDC-138265] reads 0.1494%.
For the molecule `CCCCCCCN1CC[C@@H](CCC(O)c2ccnc3ccc(OC)cc23)[C@@H](CC)C1` (stereo partly drawn) [TCMDC-138954], the “% Inhibition” value was 9.095%.
In the case of `Cc1cc(N[C@@H](Cc2ccccc2)C(=O)NCc2cccc(F)c2)nc(NCCc2cccnc2)n1` [TCMDC-134817] it was 63.38%.
In the case of `CCCCCCCC1CC(CC(=O)Nc2ccnc3ccc(OC)cc23)CN1` (stereo not drawn) [TCMDC-139305] it was 20.34%.
